The values below come from PubChem BioAssay (EPA / NIEHS).

The nature of assay [1]: BSK_3C_VCAM1: BioMAP Diversity Plus: 3C Assay for Vascular cell adhesion molecule 1 (VCAM1) Biomarker Activity (AID 2282999). The settings on record: BioMAP 3C HUVEC, VCAM1 ELISA, cytokine-stimulated; actives raise or lower the signal. Put shortly:
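Human umbilical vein endothelial cells (3C system), biomarker read by ELISA 24 h after dosing; bidirectional fit against DMSO baseline. Cytotoxicity tracked by SRB total-protein staining in parallel cultures at biomarker time.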
In general terms: In an ELISA, binding on a coated surface is turned into a signal by an enzyme label.

Assay [2] can be described thus: BSK_4H_Eotaxin3: BioMAP Diversity Plus: 4H Assay for Eotaxin 3 Biomarker Activity (AID 2283000).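 As to outcome: CCL26 protein level quantified by ELISA in parallel with SRB cytotoxicity check.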 The following applies: primary human endothelial cells (HUVEC); actives raise or lower the signal. An outline of the steps: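 ELISA quantitation of CCL26 (Eotaxin-3) protein from chemically dosed human vascular endothelial cells at 24 h; increases and decreases both scored relative to DMSO-treated baseline.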

For assay [3], the target named is human Peroxisome Proliferator-activated Receptor alpha (PPARa), PPARA (gene 5465) (UniProt Q07869). Briefly: ATG_PPARa_TRANS: Attagene TRANS-FACTORIAL HepG2 Assay for human Peroxisome Proliferator-activated Receptor alpha (PPARa) (AID 2283001; active = hit-call score of the fitted dose curve at least 0.9, where 1 is the maximum). Put shortly:
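HepG2 cells transiently transfected with multiplexed GAL4-UAS reporters driven by exogenous chimeric NR-Gal4 proteins; reporter mRNA measured after 24 h dosing. Read-out by RT-PCR, 6-FAM labelling, HpaI digestion and capillary electrophoresis; gain of signal versus DMSO.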

The target of assay [4] is human Peroxisome Proliferator-activated Receptor delta (PPARd), PPARD (gene 5467) (UniProt Q03181). The assay is described as follows: ATG_PPARd_TRANS: Attagene TRANS-FACTORIAL HepG2 Assay for human Peroxisome Proliferator-activated Receptor delta (PPARd) (AID 2283002; active = hit-call score of the fitted dose curve at least 0.9, where 1 is the maximum). An outline of the steps:
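Fluorescence from capillary electrophoresis of labelled RT-PCR reporter fragments gives the signal; DMSO sets baseline. Cells: HepG2 transiently carrying GAL4-UAS reporter units plus chimeric nuclear receptor-Gal4 proteins, exposed to chemicals for 24 h.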

Read-out in assay [5]: Intercellular Adhesion Molecule 1 (ICAM1), ICAM1 (gene 3383)
Briefly: BSK_3C_ICAM1: BioMAP Diversity Plus: 3C Assay for Intercellular Adhesion Molecule 1 (ICAM1) Biomarker Activity (AID 2283003). The following applies: primary human endothelial cells (HUVEC); actives raise or lower the signal. Put shortly: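 ICAM-1 levels measured by ELISA after HUVEC cultures in the 3C system had been dosed for 24 h. Gain or loss of signal relative to DMSO was fitted in both directions.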

Assay [6] concerns the target human Retinoic Acid Receptor beta (RARb), RARB (gene 5915) (UniProt P10826). The assay is described as follows: ATG_RARb_TRANS: Attagene TRANS-FACTORIAL HepG2 Assay for human Retinoic Acid Receptor beta (AID 2283004; active = hit-call score of the fitted dose curve at least 0.9, where 1 is the maximum). An outline of the steps:
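Fluorescent capillary-electrophoresis detection of GAL4-UAS reporter mRNA defines the endpoint, with induction over DMSO-treated wells scored as activity. Transiently transfected human hepatoma HepG2 cells expressing exogenous NR–Gal4 proteins are exposed to test chemicals for 24 h.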

Assay [7] in a line: BSK_3C_Proliferation: Cell Proliferation Assessment in the BioMAP Diversity Plus: 3C Assay (AID 2283006).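 As to AC50: potency may reflect either rise or fall in cell number versus DMSO.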 The settings on record: primary human endothelial cells (HUVEC). Put shortly:
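Read-out is total protein by SRB absorbance at 560 nm, taken as a proxy for relative cell number. Primary human umbilical vein endothelium cultured below confluence was dosed for 48 h, TCA-fixed and SRB-stained; curves were fitted bidirectionally versus DMSO.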

Assay [8] has as its target Peroxisome proliferator-activated receptor gamma (Homo sapiens) (UniProt P37231). The assay is described as follows: ATG_PPARg_TRANS: Attagene TRANS-FACTORIAL HepG2 Assay for human Peroxisome Proliferator-activated Receptor-gamma (PPARg) (AID 2283007; active = hit-call score of the fitted dose curve at least 0.9, where 1 is the maximum). An outline of the steps: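 Liver-derived HepG2 cells expressing an exogenous NR-Gal4 chimera alongside GAL4-UAS reporter genes; 24 h exposure. Fluorescence of reporter RT-PCR products, separated by capillary electrophoresis, gives mRNA induction relative to DMSO.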

Assay [9] deals with Nuclear receptor subfamily 1 group I member 2 (Homo sapiens) (UniProt O75469). Briefly: ATG_PXR_TRANS: Attagene TRANS-FACTORIAL HepG2 Assay for human Pregnane X Receptor (PXR) (AID 2283008; active = hit-call score of the fitted dose curve at least 0.9, where 1 is the maximum). Put shortly: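 Read-out is fluorescence of labelled reporter cDNA fragments separated by capillary electrophoresis after RT-PCR and HpaI digestion. Source: HepG2 cells carrying PXR-GAL4/UAS reporter constructs, treated 24 h; activity fitted upward relative to DMSO.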

The target in assay [10] is Retinoic acid receptor RXR-alpha (Homo sapiens) (UniProt P19793). The assay is described as follows: ATG_RXRa_TRANS: Attagene TRANS-FACTORIAL HepG2 Assay for human Retinoid X Receptor alpha (RXRa) (AID 2283012; active = hit-call score of the fitted dose curve at least 0.9, where 1 is the maximum). An outline of the steps: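 Transient transfection of human HepG2 with multiple GAL4-UAS reporter constructs; 24 h compound exposure; total RNA isolated, reverse-transcribed, PCR-amplified, 6-FAM labelled, HpaI-cut, resolved by capillary electrophoresis. Positive-direction fit versus DMSO.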

Assay [11] concerns the target human Retinoid X Receptor beta (RXRb), RXRB (gene 6257) (UniProt P28702). The assay is described as follows: ATG_RXRb_TRANS: Attagene TRANS-FACTORIAL HepG2 Assay for human Retinoid X Receptor beta (RXRb) (AID 2283013; active = hit-call score of the fitted dose curve at least 0.9, where 1 is the maximum). An outline of the steps: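 Transfect HepG2 with GAL4-UAS multi-reporter constructs (chimeric NR-Gal4, TRANS format); dose compound 24 h; isolate RNA, RT-PCR, FAM primer extension, HpaI digest; quantify by capillary electrophoresis; positive direction vs DMSO.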

Read-out in assay [12]: E-selectin (Homo sapiens) (UniProt P16581)
The assay is described as follows: BSK_3C_Eselectin: BioMAP Diversity Plus: 3C Assay for Eselectin Biomarker Activity (AID 2283015).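 As to outcome: cell surface E-selectin protein quantified by ELISA 24 h after dosing.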 The settings on record: primary human endothelial cells (HUVEC); actives raise or lower the signal. Put shortly: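 Endpoint derived by bidirectional fitting against DMSO vehicle; signal is ELISA-detected E-selectin from primary HUVEC at 24 h post-dosing, with parallel SRB staining (0.1% SRB, 560 nm) flagging cytotoxicity.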

Read-out in assay [13]: Monocyte Chemoattractant Protein-1 (MCP1), CCL2 (gene 6347)
The assay is described as follows: BSK_3C_MCP1: BioMAP Diversity Plus: 3C Assay for Monocyte Chemoattractant Protein-1 (MCP1) Biomarker Activity (AID 2283017). The following applies: primary human endothelial cells (HUVEC); actives raise or lower the signal. An outline of the steps:
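Using human vascular primary endothelium, researchers measured MCP-1 by ELISA 24 h after treatment, with DMSO serving as negative control for bidirectional fitting.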

Read-out in assay [14]: Monocyte Chemoattractant Protein-1 (MCP1), CCL2 (gene 6347)
The assay is described as follows: BSK_4H_MCP1: BioMAP Diversity Plus: 4H Assay for Monocyte Chemoattractant Protein-1 (MCP1) Biomarker Activity (AID 2283018). The following applies: primary human endothelial cells (HUVEC); actives raise or lower the signal. Put shortly:
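ELISA read-out of MCP-1 from human vascular endothelial primary cells taken at 24 hours after compound exposure. Activity was fitted in both directions relative to DMSO, which served as negative control.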

The target in assay [15] is human RAR-related Orphan Receptor beta (RORb), RORB (gene 6096) (UniProt Q92753). Briefly: ATG_RORb_TRANS: Attagene TRANS-FACTORIAL HepG2 Assay for human RAR-related Orphan Receptor beta (RORb) (AID 2283010; active = hit-call score of the fitted dose curve at least 0.9, where 1 is the maximum). Put shortly: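 Readout is reporter-gene mRNA induction, detected as fluorescence after RT-PCR and capillary electrophoresis, fitted for gain of signal against DMSO controls. Transiently transfected HepG2 liver cells carrying GAL4-UAS reporter constructs were treated for 24 hours.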

Assay [16] addresses human RAR-related Orphan Receptor gamma (RORg), RORC (gene 6097) (UniProt P51449). Briefly: ATG_RORg_TRANS: Attagene TRANS-FACTORIAL HepG2 Assay for human RAR-related Orphan Receptor gamma (RORg) (AID 2283011; active = hit-call score of the fitted dose curve at least 0.9, where 1 is the maximum). An outline of the steps:
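Chimeric RORg-Gal4 transactivation in transfected HepG2; 24 h exposure; RT-PCR/capillary electrophoresis readout of reporter mRNA, DMSO baseline.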

The target in assay [17] is human Thyroid Receptor alpha (THRa1), THRA (gene 7067) (UniProt P10827). Briefly: ATG_THRa1_TRANS: Attagene TRANS-FACTORIAL HepG2 Assay for human Thyroid Receptor alpha (THRa1) (AID 2283014; active = hit-call score of the fitted dose curve at least 0.9, where 1 is the maximum). An outline of the steps:
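Measured here is mRNA from a GAL4-UAS reporter in transfected HepG2 cells carrying a Gal4-fused receptor, 24 h post-dose. DMSO served as negative control and baseline.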

Structures are written as SMILES. Inconclusive results are not listed. The source made the active and inactive calls. The calls were made as follows, unless noted: active = hit-call score of the fitted dose curve at least 0.9, where 1 is the maximum; inactive = score below 0.9.

Broadly, the AC50 is the concentration at which the activity in the assay is half-maximal.

E-selectin (Homo sapiens), sequence (P16581 whole entry, looked up): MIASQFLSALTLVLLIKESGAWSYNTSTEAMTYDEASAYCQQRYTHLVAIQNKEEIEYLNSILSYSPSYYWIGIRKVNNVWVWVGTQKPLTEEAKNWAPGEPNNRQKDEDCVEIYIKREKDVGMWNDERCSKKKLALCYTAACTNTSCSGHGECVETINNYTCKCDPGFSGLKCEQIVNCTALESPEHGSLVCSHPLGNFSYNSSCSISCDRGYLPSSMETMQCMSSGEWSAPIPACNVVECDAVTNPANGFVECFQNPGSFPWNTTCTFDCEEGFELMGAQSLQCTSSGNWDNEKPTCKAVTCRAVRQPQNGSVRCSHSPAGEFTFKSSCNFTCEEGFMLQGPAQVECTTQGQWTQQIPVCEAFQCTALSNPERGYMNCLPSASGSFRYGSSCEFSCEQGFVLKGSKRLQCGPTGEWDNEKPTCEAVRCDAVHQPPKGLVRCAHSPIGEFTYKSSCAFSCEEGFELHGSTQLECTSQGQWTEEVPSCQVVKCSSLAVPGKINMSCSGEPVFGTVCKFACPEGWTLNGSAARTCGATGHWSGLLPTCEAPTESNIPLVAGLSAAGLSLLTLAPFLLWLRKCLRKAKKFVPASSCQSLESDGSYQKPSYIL
human Peroxisome Proliferator-activated Receptor alpha (PPARa), PPARA (gene 5465), sequence (Q07869 whole entry, looked up, the tested form may be a part): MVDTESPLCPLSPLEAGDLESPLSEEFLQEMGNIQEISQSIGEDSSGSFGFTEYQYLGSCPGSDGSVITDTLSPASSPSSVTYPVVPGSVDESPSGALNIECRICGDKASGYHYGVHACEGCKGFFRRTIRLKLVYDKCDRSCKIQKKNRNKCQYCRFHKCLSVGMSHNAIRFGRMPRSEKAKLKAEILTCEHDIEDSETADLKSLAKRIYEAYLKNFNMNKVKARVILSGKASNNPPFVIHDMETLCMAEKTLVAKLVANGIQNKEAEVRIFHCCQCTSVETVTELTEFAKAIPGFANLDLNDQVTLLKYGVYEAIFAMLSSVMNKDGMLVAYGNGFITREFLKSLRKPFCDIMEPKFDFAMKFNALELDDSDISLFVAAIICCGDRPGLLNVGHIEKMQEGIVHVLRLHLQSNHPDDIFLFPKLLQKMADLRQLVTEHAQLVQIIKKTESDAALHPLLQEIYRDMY
Peroxisome proliferator-activated receptor gamma (Homo sapiens), sequence (P37231 whole entry, looked up, the tested form may be a part): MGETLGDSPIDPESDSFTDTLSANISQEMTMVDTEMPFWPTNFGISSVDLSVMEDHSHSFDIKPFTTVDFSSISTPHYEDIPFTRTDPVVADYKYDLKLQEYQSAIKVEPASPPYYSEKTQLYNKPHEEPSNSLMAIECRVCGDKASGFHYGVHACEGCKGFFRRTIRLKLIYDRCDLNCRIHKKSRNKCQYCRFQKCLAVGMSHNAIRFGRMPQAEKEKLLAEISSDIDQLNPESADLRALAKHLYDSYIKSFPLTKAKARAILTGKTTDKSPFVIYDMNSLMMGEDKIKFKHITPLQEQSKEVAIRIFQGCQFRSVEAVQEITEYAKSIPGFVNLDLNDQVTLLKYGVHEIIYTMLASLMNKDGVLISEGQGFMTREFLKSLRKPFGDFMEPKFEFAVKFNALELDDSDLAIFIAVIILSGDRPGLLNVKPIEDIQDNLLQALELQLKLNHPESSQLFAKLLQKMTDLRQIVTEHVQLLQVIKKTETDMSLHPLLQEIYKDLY
human Retinoid X Receptor beta (RXRb), RXRB (gene 6257), sequence (P28702 whole entry, looked up, the tested form may be a part): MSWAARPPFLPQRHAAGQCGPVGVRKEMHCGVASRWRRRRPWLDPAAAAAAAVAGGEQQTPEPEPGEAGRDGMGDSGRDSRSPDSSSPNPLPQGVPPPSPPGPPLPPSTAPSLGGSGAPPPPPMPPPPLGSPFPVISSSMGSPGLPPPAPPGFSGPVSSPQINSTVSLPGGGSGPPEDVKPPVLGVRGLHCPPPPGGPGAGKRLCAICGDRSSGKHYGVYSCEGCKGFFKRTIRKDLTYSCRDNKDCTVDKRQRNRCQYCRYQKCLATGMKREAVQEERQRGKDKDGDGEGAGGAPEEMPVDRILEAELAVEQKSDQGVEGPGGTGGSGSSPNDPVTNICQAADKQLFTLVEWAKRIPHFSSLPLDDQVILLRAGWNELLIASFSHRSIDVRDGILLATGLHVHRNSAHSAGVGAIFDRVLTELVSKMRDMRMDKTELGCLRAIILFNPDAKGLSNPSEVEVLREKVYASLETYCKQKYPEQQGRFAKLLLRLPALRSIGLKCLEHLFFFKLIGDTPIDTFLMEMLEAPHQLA
Nuclear receptor subfamily 1 group I member 2 (Homo sapiens), sequence (O75469 whole entry, looked up, the tested form may be a part): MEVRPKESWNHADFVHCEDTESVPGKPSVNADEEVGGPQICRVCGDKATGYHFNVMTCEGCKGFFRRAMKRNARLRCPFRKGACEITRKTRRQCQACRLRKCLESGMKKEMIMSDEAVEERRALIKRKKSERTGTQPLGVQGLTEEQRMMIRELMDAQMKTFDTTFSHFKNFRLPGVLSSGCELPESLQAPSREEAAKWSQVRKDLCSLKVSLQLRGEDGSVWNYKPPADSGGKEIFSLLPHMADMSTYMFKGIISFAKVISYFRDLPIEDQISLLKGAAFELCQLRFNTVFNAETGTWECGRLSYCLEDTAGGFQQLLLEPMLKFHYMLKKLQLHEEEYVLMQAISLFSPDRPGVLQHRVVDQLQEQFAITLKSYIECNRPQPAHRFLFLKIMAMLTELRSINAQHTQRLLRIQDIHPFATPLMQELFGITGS
human Retinoic Acid Receptor beta (RARb), RARB (gene 5915), sequence (P10826 whole entry, looked up, the tested form may be a part): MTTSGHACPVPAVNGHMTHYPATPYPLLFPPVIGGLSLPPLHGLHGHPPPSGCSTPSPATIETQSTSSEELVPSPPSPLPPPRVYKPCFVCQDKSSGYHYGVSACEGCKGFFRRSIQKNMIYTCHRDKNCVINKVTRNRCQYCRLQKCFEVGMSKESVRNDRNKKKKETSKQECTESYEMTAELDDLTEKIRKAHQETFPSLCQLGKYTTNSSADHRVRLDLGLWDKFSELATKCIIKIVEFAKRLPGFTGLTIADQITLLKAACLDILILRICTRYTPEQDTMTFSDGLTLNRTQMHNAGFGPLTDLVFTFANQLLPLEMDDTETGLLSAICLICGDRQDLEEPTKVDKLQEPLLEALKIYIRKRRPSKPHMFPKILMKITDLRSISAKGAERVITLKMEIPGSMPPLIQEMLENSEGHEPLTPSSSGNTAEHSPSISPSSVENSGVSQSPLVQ
human RAR-related Orphan Receptor gamma (RORg), RORC (gene 6097), sequence (P51449 whole entry, looked up, the tested form may be a part): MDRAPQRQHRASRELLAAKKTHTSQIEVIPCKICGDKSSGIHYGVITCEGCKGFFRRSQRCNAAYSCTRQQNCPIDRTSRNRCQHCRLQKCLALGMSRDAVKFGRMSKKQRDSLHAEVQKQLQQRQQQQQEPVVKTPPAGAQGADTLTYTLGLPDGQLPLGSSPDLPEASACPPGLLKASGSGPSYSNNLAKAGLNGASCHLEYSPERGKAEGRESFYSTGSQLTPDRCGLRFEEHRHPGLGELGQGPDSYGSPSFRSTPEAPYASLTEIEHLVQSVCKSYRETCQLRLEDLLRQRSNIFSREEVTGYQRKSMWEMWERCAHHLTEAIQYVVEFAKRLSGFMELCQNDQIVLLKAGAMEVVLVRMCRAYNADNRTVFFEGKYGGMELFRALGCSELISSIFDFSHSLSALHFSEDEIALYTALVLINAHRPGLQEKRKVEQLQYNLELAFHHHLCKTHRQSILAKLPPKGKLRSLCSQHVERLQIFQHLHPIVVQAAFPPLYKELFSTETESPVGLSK
human Peroxisome Proliferator-activated Receptor delta (PPARd), PPARD (gene 5467), sequence (Q03181 whole entry, looked up, the tested form may be a part): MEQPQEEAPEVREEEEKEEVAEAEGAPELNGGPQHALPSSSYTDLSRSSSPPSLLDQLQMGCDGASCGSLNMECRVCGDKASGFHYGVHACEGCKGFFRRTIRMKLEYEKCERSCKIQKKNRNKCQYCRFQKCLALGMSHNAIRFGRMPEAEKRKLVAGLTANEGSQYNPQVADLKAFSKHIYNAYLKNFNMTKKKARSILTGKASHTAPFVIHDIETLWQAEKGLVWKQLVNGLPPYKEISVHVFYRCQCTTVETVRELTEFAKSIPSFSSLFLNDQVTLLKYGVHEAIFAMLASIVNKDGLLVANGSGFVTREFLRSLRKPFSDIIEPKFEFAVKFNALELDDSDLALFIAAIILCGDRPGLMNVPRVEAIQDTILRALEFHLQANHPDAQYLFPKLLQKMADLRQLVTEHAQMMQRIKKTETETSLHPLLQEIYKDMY
human RAR-related Orphan Receptor beta (RORb), RORB (gene 6096), sequence (Q92753 whole entry, looked up, the tested form may be a part): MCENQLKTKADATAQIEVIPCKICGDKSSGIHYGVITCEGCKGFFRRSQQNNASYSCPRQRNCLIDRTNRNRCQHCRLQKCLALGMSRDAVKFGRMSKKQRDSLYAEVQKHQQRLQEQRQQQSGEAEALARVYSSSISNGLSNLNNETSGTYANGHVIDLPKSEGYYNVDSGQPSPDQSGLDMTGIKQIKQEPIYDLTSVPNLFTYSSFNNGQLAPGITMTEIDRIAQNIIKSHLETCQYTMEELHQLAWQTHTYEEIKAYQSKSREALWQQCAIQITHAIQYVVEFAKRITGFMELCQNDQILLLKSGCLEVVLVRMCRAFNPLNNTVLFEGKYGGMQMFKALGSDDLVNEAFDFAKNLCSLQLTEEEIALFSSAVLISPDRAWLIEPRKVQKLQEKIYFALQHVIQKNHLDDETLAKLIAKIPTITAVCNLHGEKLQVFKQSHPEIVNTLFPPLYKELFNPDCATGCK
Retinoic acid receptor RXR-alpha (Homo sapiens), sequence (P19793 whole entry, looked up, the tested form may be a part): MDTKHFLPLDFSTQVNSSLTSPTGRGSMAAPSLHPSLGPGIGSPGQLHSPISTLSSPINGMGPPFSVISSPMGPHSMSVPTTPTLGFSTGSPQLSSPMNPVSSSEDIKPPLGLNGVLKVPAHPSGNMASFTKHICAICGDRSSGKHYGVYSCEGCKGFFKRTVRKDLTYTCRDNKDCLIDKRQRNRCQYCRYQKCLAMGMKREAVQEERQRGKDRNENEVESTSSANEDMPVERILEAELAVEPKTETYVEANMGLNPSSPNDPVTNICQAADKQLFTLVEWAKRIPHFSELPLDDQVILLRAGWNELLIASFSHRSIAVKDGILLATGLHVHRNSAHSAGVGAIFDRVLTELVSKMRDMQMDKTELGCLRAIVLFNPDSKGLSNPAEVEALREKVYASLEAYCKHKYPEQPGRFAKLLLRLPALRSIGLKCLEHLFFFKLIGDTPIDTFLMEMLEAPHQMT

Take `COC(=O)c1c(C(F)F)nc(C(F)(F)F)c(C2=NCCS2)c1CC(C)C`: the outcome in [1], in assay [3], in [4], in assay [5], in assay [6] and in [10] was inactive. The outcome in assay [11], in assay [12] and in assay [13] was inactive. For the same molecule, the concentration at half-maximal activity (AC50) in assay [2] was 6.71 µM (active); in assay [7], 36.9 µM (active); in assay [8] it was 45.5 µM (active); in [9] it was 0.431 µM (active); in assay [14], 17.6 µM (active).

For `COP(=S)(OC)SCn1nnc2ccccc2c1=O`, the result in [1], in [2], in assay [3], in [4], in assay [5] and in assay [6] was inactive. In addition, the result in assay [7], in [8], in assay [9], in assay [15], in assay [16] and in assay [11] was inactive. Moreover, the outcome in assay [17], in assay [12], in assay [13] and in assay [14] was inactive.

With `Cc1ccc(N=CN(C)C=Nc2ccc(C)cc2C)c(C)c1`, the AC50 is 16.4 µM (active) in assay [1]; 38.6 µM (active) in [2]; 30.3 µM (active) in [5]; 15.3 µM (active) in [7]; 33 µM (active) in [12]; 36 µM (active) in assay [13]. For the same molecule, the AC50 in assay [14] was 31.4 µM (active). Further, the molecule was classed as inactive in assay [3], in assay [6] and in assay [9].

As for `COc1cc(OC)nc(NC(=O)NS(=O)(=O)c2ncccc2OCC(F)(F)F)n1`, the result in [1], in assay [2], in [3], in assay [5], in assay [7] and in [8] was inactive. The result in [9], in [15], in assay [16], in assay [10], in assay [11] and in assay [12] was inactive. The result in assay [13] and in assay [14] was inactive.
